NPC1 prom act: NPC1 promoter activation | Huh7 NPC1 promoter luciferase reporter, 24 h | 320,000 compounds, 2.4% hits | Potency, µM (highest dose often 9.22 µM), usual class: activators; further: nearly all actives have a fitted effect of over 60% in size
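Stably transfected Huh7 (NPC1 promoter→luciferase), 1500 cells/well in Opti-MEM + 10% FBS, 2 h settle, then compound 24 h at 37 °C. Luminescence after 10 min with Amplite reagent.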
ELG1 genotox: genotoxicity induction in ELG1-luciferase HEK293T cells; 330,000 compounds, 1.3% hits; HEK293T ELG1-luciferase reporter, luminescence, 16 h; Potency, µM (top dose mostly 46 µM), hits mostly activators; further: nearly all actives have a fitted effect of over 60% in size
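After overnight (16 hr) compound treatment at 37 °C, ELG1-luciferase HEK293T cells were lysed with ONE-Glo; luminescence quantified 30 min later at room temperature.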
SMN2 splice up: SMN2 splice variant enhancement | HEK293 SMN2-luciferase splicing reporter, luminescence, 30-36 h | Potency, µM (titrated, usually from 46.1 µM), hits mostly activators | 210,000 compounds, 2.8% hits; further: nearly all actives have a fitted effect of over 55% in size
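HEK293 cells carry an SMN2 […]–luciferase reporter in which exon 7 inclusion puts luciferase in frame. Cells were plated 10-12 h before compound addition, then incubated 30-36 h at 37C. ONE-Glo luminescence was read; sodium butyrate at 4.5 mM final served as control.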
Rab9 prom act: activates the Rab9 promoter; Huh7 Rab9 promoter-luciferase reporter, luminescence, 24 h; Potency, µM (top dose mostly 9.22 µM), actives largely listed as activators; 320,000 compounds, 2.8% hits; further: nearly all actives have a fitted effect of over 60% in size
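Cells were plated at 1500 per well in reduced-serum medium with 10% FBS and left 2 h. Compound in DMSO was then added for 24 h at 37 °C. Reporter signal was read by luminescence after 10 min with luciferase detection reagent.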
FLuc modulator: firefly luciferase modulation, counter-screen for miR-21 project | P08659 | purified FLuc, Km substrates, luminescence inhibition | Potency, µM (titrated, usually from 57.5 µM), actives largely listed as inhibitors | 360,000 compounds, 6.9% hits | AID 588342; further: nearly all actives have a fitted effect of over 55% in size
Target sequence (P08659 whole entry, looked up): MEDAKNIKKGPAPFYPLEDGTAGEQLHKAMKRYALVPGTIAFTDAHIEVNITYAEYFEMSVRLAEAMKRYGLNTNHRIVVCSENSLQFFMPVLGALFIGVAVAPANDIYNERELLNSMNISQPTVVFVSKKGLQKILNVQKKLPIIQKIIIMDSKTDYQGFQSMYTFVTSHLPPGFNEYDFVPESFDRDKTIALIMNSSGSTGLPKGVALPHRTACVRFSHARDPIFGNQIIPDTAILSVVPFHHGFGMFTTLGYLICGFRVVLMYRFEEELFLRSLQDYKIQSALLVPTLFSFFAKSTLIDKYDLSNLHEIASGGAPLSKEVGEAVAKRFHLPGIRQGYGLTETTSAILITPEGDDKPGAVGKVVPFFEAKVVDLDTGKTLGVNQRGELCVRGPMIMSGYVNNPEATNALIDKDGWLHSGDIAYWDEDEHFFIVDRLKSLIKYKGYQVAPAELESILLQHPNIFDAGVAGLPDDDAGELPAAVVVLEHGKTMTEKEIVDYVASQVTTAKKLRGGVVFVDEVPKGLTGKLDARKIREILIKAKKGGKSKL
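Purified P. pyralis luciferase (10nM final) with 10uM D-luciferin and 10uM ATP (Km levels) in 50mM Tris acetate pH 7.5, 10mM Mg acetate, 0.01% Tween-20, 0.05% BSA; qHTS 6-point titration, ~60 µM downward; luminescence read.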
Numbers stand for hits; 0 = inactive; ? = inconclusive; - = no result shown; [ ] = another dose, or the depositor's remark. Hits are enriched below; roughly 7.4% of the tested compounds scored in any of these assays. The call rests on the fitted dose curve; in most records, active means well fitted curve in the direction sought with a large enough effect; inconclusive means small, poorly fitted or top-dose-only effect, or another doubt; inactive means no such curve, though single readings can be large; an effect the other way counts as inactive or inconclusive.

SMILES | NPC1 prom act | ELG1 genotox | SMN2 splice up | Rab9 prom act | FLuc modulator
CC(=O)N1CCN(c2ccc(NC(=O)c3ccccc3Cl)cc2)CC1 | 0 | 0 | - | 0 | 0
CC1=NN(c2ccc(Br)cc2)C(=O)/C1=C/c1ccc(-c2ccccc2C(=O)O)o1 | 0 | 0 | - | 0 | 27µM
COc1ccccc1NC(=O)c1cn(-c2ccccc2)nc1-c1ccccc1 | - | - | - | - | 0
COc1ccc(C(=O)/C=C/c2cn(CC(O)CN3CCOCC3)c3ccccc23)cc1 (stereo not given) | 0 | 0 | 0 | 0 | 15.1µM
O=C(N/N=C/c1cccc(OC(=O)N2CCOCC2)c1)c1cccs1 | 0 | 0 | 0 | 0 | 9.5µM
CN(C)c1ncc2nc(CCc3ccccc3)c(=O)n(C[C@H]3CCCO3)c2n1 | - | - | 0 | - | -
COc1cc(N2CCCC2)c(OC)cc1/C=c1/sc2nc3ccccc3n2c1=O | ? | 0 | 0 | ? | ?
CCCCC/C=C\C/C=C\CCCCCCCCCC(=O)NC(C)C(=O)O (stereo not given) | - | - | 0 | - | -
COc1ccc(CC(=O)NCC(=O)N=Nc2c(O)[nH]c3ccccc23)cc1 | 0 | 0[9.26 µM] | - | 0 | 0
O=C1/C(=C\c2ccco2)SC(=S)N1Cc1ccccc1 | 0 | 0 | 0 | 0 | 0
CCN(CC)c1ccc(/C=N/NC(=O)Cc2ccc(OC)c(OC)c2)cc1 | 0 | 0 | - | 0 | ?
Cn1c(-c2nonc2NC(=O)c2ccc(C(C)(C)C)cc2)nc2ccccc21 | 0 | 0 | 0 | 0 | 0
Cc1cnc(C(=O)Nc2ccccc2F)cn1 | 3.5µM | 16µM | ? | 0[1.84 µM] | 24µM
COc1nc(C)ccc1-c1noc(-c2ccco2)n1 | 1.4µM | ? | 5.6µM | 1.3µM | 3.8µM
CCCc1cc(=O)oc2cc(OCC(=O)Nc3ccccn3)ccc12 | 3.55µM | 20.6µM | - | ? | 15.1µM
Cc1cc(NCc2ccccc2)n2ncc(-c3ccccc3)c2n1 | 1.58µM | 4.11µM | - | 0.891µM | 2.39µM
CCOC(=O)N1CCN(S(=O)(=O)c2ccc(C(=O)Nc3nnc(C4CC4)o3)cc2)CC1 | 0 | 0 | 0 | 0 | 0
O=C(CSc1ccc(Cl)cc1)N1CCCC1 | 0 | ? | ? | ? | ?
CCC(=O)Nc1nnc(-c2cccs2)s1 | 0 | ? | 0 | ? | 0
Nc1c(N=Nc2cccc(Cl)c2)c(=O)[nH]n1-c1ccccc1 | 0 | 0 | 0 | 0 | 0
O=C(O)c1cccc(N/N=C/c2ccc(-c3ccccc3)cc2)c1 | 0.025µM | 0.15µM | 0.2µM | 0.028µM | 0.076µM
Cc1cccc(C(=O)Nc2ccc(NC(=O)c3ccccc3)cc2)c1 | 0 | 0 | - | 0 | 24µM
CC(C)C(NC(=O)c1ccccc1F)C(=O)OCC(=O)c1ccc(F)cc1 (stereo not given) | 0 | 0 | 0 | ? | 3µM
CCOC(=O)N1CCN(S(=O)(=O)c2ccc(C(=O)Nc3nnc(CC)o3)cc2)CC1 | 0 | 0 | 3.5µM | 0 | 0
COC(c1ccccc1)c1nnc(CCC(=O)N(C)CCCC2CCCC2)o1 (stereo not given) | 0 | 0 | - | 0 | ?
SMILES | NPC1 prom act | ELG1 genotox | SMN2 splice up | Rab9 prom act | FLuc modulator
CCOc1ccc(NC(=O)c2oc3ccccc3c2NC(=O)C(C)Oc2ccccc2)cc1 (stereo not given) | - | - | 0 | - | 0
CC(=O)Nc1ccc(NC(=O)c2sc(-c3ccccc3)nc2C)cc1 | 0 | 0 | - | 0 | ?
COC(=O)N1C(/C=C/c2ccc3c(c2)OCO3)=Cc2ccccc2C1CC(C)=O (stereo not given) | - | - | 0[9.22 µM] | - | -
CC1=C(C(=O)Nc2cc(C)ccn2)C(c2ccc(C)cc2)C2=C(CCCC2=O)N1 (stereo not given) | 0 | 0 | 10µM | 0 | 0
CC(C)(C)c1ccc(C2NC(=O)c3n[nH]c(-c4cccs4)c32)cc1 (stereo not given) | - | - | 0 | - | 0
CCN1CCN(c2ccc(N=Cc3ccc(O)cc3O)cc2)CC1 | 0 | 0 | 0 | 0 | 16.9µM
COc1cccc2c1OCC/C2=N\NC(=O)COc1ccc(C)cc1 | 0 | 0 | 0 | 0 | 15µM
COc1ccccc1/C=C/C=N/NC(=O)c1cccs1 | 2.5µM | ? | - | 3.2µM | 11µM
CCCCN(C)C(=O)c1ccc2c(c1)N(Cc1ccc(F)cc1)C(=O)c1ccccc1S2(=O)=O | - | - | 0 | - | 0
CCCCN1CN=C(Nc2nc3ccccc3o2)NC1 | ? | ? | 0 | 3.5µM | ?
O=C(NCCCN1CCCCC1)c1cc(Sc2ccc(Cl)cc2)nc2ccccc12 | - | - | - | - | 0

Screens: PubChem, National Center for Advancing Translational Sciences (NCATS)
